The panel holds about 83,000 compounds, 20% with a hit somewhere; the sample as a whole holds those more often.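 96-well plates, one dose, 48 hours. Percent growth reported; active if below 10.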 Unmarked numbers belong to inactive results. Activity calls are given as the source filed them.
Assays:
Test in all cases: NCI-60 one-dose screen, 48 h (100 = growth as untreated, 0 = no growth, -100 = all killed)
Details in all cases: 10 µM unless noted
[1] = test system: DU-145 prostate
[2] = test system: K-562 leukemia
[3] = test system: MDA-MB-231 breast
[4] = test system: RXF 393 renal
[5] = test system: SF-268 CNS
[6] = test system: SF-539 CNS
[7] = test system: UACC-257 melanoma
[8] = test system: M14 melanoma
[9] = test system: HCT-15 colon
[10] = test system: HT29 colon
[11] = test system: SNB-75 CNS
[12] = test system: U251 CNS
[13] = test system: PC-3 prostate
[14] = test system: SK-MEL-5 melanoma
[15] = test system: UACC-62 melanoma
[16] = test system: LOX IMVI melanoma
[17] = test system: SK-MEL-28 melanoma
[18] = test system: SNB-19 CNS
[19] = test system: MALME-3M melanoma
[20] = test system: SF-295 CNS

SMILES	growth [1]	growth [2]	growth [3]	growth [4]	growth [5] [%]	growth [6]	growth [7]	growth [8]	growth [9] [%]	growth [10]	growth [11]	growth [12] [%]	growth [13] [%]	growth [14]	growth [15]	growth [16]	growth [17]	growth [18] [%]	growth [19] [%]	growth [20] [%]
Fc1ccc2nc(-c3ccc(-c4noc(-c5ccc(Cl)cc5)n4)cc3)[nH]c2c1	98.5%	92.5%	106%	110%	105	100%	101%	107%	109	103%	110%	103	102	104%	113%	104%	128%			
COCCCNCC(=O)Nc1c(C)cccc1C	113%	120%	96.6%	113%	109	95.3%	106%	114%	108	112%	115%	104	102	106%	110%	101%	122%	110		
SCc1ccc(CS)cc1	116%		123%	112%		104%	114%	106%	105	120%	109%	101	98.1	95.7%	105%	96.2%	112%	115	106	109
CCCCCCCCCCC(C(O)c1ccccc1)N1CCCCC1 (stereo not drawn)	64.5%	3.31% (active)	9.66% (active)	-22.3% (active)	68.4	27.3%	-1.19% (active)	-63.8% (active)	16.8	-10.5% (active)	63.1%	28	25.7	-94.3% (active)	-9.77% (active)	-30.5% (active)	-15.9% (active)	43.7		
COc1ccc(Nc2ncccc2C(=O)NCc2cn(Cc3cc(OC)cc(OC)c3)nn2)cc1	95.2%	84.3%	105%	96.1%	87.2	90.3%	98.1%	98.7%	104	97.8%	81.7%	98.6	90.9	97.6%	97.1%	96.5%	113%	106		
CC1(C)C2CCC(O)(C(=O)O)C1C2 (stereo not drawn)		108%	98.9%	136%	112	103%	124%	105%	114	110%	83.4%	113	94.9	107%	91%	110%		102	109	103
C=CCOc1c(Br)cc(Br)cc1Br	81.8%	52.2%	44.6%	76.9%	68.7	45.4%	79%	73.5%	62.9	104%	60.7%	46.8	65.8	59%	37.2%	64.4%	77.8%	50.5		
COc1cc(-c2n/c(=C\c3c(O)[nH]c4cc(Cl)ccc34)cc3c2=Nc2ccccc2-3)cc(OC)c1OC	30.6%	49.1%	53.1%	28.7%	22.5	62.7%	40.9%	37.7%	93.7	24.3%	36.1%	23.8	52.2	27.2%	56.8%	34.3%	43%	63.9		
Nc1cccc(S(=O)(=O)c2cccc(N)c2)c1		10.5%	105%	138%	107	113%	119%	107%	114	110%	88.3%	113	92	113%	102%	104%		133	115	100
COc1cc(Cn2c(-c3ccccc3)cc3c2-c2oncc2CC3)cc(OC)c1OC	-21.1% (active)	11.8%	47.1%	9.54% (active)	44.8	-3.28% (active)	58.8%		27.6	4.59% (active)	-17.3% (active)	24.1	20.6	18.4%	47.5%	39.4%	49.7%	44.5		
Nc1c(C(=O)c2ccc(Br)cc2)sc2nc3c(cc12)CCCC3	92.4%		91%	62.5%	101	92%	91.9%	82.7%	80.9	96.6%	101%	89.6	85.4	92%	93.9%	112%	89%	97.3	82.6	98.2
COc1ccc(/C(=C\c2cc(OC)c(OC)c(OC)c2)C(=O)Nc2nc3ccc(Cl)cc3s2)cc1	93%		90.9%	109%	71.1	100%	92.1%	105%	93.2	88.3%	89%	90.8	87.5	87.6%	77.6%	92.5%	107%	105	93.8	
CCCCCNCCCCCNc1cc(OC)cc2cccnc12	104%		88.8%	68.3%	95.6	87.8%	101%	87.3%	88.6	64.2%	61.7%	79.8	69.6	31.1%	75.3%	95.5%	91.9%	94.1	60.2	
COc1ccc2nc(NC(=O)/C(=C/c3cc(OC)c(OC)c(OC)c3)c3ccc(OC)c(OC)c3)sc2c1	106%		68.8%	107%	99.9	102%	97.2%	104%	100	88.4%	94.3%	94.6	86.8	93%	90.5%	90.4%		102	98	
COc1ccc2c(c1)CCCC21C(=O)Nc2ccccc21 (stereo not drawn)	103%		99.4%	110%	86.6	101%	110%	109%	97.2	87.4%	101%	99.3	104	103%	106%	98%	111%	105	102	
CCOc1cccc(/C=N/NC(=O)Cc2ccc(Nc3ccnc(C(F)(F)F)c3)cc2)c1O	33.2%		26.8%	51.1%	18.2	17.4%	21.9%	3.19% (active)	17.3	85%	39.4%	20.6	50	-36% (active)	-5.55% (active)	2.43% (active)	60.6%	28	34.3	47.9
CC(=O)N[C@@H](CCC(N)=O)C(=O)O	112%	9.01% (active)	87.2%	90%	108	113%	97.4%	93.4%	113	95.6%	69.2%	102	74.5	101%	98.2%	91.4%	101%	126		
O=C(O)c1ccccc1N=Cc1ccccc1	108%	99.2%	109%	132%	109	101%	113%	109%	111	108%	119%	106	87.6	116%	119%	92.6%	129%	112		
